MazF activator: increases E. coli MazEF RNase cleavage of RNA | AID 504720 | FAM/BHQ RNA-DNA oligo cleavage fluorescence, 5 h | activation, % at 20 µM | 0.32% of 350,000 active; in the data active = activation above about 50%
Target sequence (P0AE70 whole entry, looked up): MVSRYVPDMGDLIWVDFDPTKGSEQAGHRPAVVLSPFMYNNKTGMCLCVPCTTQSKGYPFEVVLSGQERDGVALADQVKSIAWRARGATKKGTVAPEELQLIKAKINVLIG
BH1578 lux ind: inducers of Vibrio cholerae quorum light production without autoinducers; V. cholerae BH1578 lux reporter, luminescence, 6 h; activation, % at 18.7 µM; 0.16% of 350,000 active; AID 588436; in the data active = activation mostly above about 9.7%, no sharp cut-off
SARS 3CLpro inh: SARS-CoV 3CLpro protease inhibition | 0.14% of 290,000 active | inhibition, % at 6 µM | recombinant SARS-CoV 3CLpro, quenched FRET peptide cleavage; in the data active = inhibition above about 12%
PfHsp40 rescue: rescue of PfHsp40-mediated yeast toxicity; growth rescue, % at 12.5 µM; 0.68% of 340,000 active; S. cerevisiae expressing PfHsp40, growth rescue, ATP luminescence; in the data active = growth rescue above about 28%, passing the limit was not always enough;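 also: yeast W303a lacking pdr1 and pdr3 grown in galactose medium; growth measured after three days at 30 °C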
DUSP3 inh: inhibitors of human VHR1 phosphatase (DUSP3); 0.52% of 290,000 active; inhibition, % at 13.3 µM; recombinant VHR phosphatase, pNPP absorbance; in the data active = inhibition above about 50%
Target sequence (P51452 whole entry, looked up): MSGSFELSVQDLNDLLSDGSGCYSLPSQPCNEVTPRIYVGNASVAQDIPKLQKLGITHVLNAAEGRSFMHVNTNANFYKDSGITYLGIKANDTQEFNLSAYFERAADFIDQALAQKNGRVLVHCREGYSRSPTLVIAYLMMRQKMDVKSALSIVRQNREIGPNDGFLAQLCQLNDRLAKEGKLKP
BJeLR lethal: BJeLR cell viability loss. BJeLR (HRASV12) viability, CellTiter-Glo ATP luminescence, 48 h. inhibition, % (test concentration not listed). 0.17% of 300,000 active. AID 1554; in the data active = inhibition above about 50%
Numbers without * were called inactive; i = inactive; . = no result shown. An excerpt weighted towards active compounds, which were near 1.7% of everything screened.

SMILES	MazF activator	BH1578 lux ind	SARS 3CLpro inh	PfHsp40 rescue	DUSP3 inh	BJeLR lethal
CC1Cc2ccccc2N1C(=O)CSc1nnc(NC(=O)Cc2cccs2)s1 (configuration not stated)	7	.	-3	.	18	4
CC1CCN(C(=O)c2[nH]cnc2C(=O)NC2CCN(C(=O)OC(C)(C)C)CC2)CC1	2	i	.	0	.	.
CCN1CCN(C(c2ccc(C(F)(F)F)cc2)c2ccc3cccnc3c2O)CC1 (configuration not stated)	-17	1	0	60*	18	23
Cc1ccc(N2C(=O)c3cccc4c([N+](=O)[O-])ccc(c34)C2=O)c2cccnc12	3	i	-4	3	4	52*
COc1ccc([C@@H]2CC=C(C(=O)O)[C@H](c3cccc(Cl)c3)N2S(=O)(=O)c2ccccc2C)cc1	-1	0	.	3	.	.
O=C(OCc1ccccc1)N1CCC2CC1c1c(Cl)cccc12 (configuration not stated)	-8	1	.	32*	.	.
O=S(=O)(Nc1cccnc1)c1cccc(C(F)(F)F)c1	4	i	1	-1	-4	9
Fc1ccccc1-n1c(-c2ccc3ccccc3n2)n[nH]c1=S	0	0	6	1	53*	3
O=C(CSc1nnc(-c2ccccc2Cl)o1)N1CCCC1	8	-1	0	0	56*	-3
COc1ccc(/C=N/Nc2nc3ccccc3[nH]2)cc1OC	8	3	2	75*	-2	-10
CC(=O)Nc1cccc(-c2ccnc3c2CC(C(=O)Nc2cccc(OC(F)(F)F)c2)O3)c1 (configuration not stated)	.	0	.	.	.	.
Cc1ccc(-n2ncc(C(=O)NCC3CCN(C4CCCC4)C3)c2C2CCN(C(=O)OC(C)(C)C)CC2)cc1C (configuration not stated)	5	0	-3	1	58*	13
Cc1nnc(SCC(=O)NCc2ccc3c(c2)OCO3)s1	10	0	2	0	3	-7
CCOCCCNC(=O)C1CCCN(S(=O)(=O)c2cccc3nsnc23)C1 (configuration not stated)	13	i	0	1	2	6
O=C(CSc1cccc[n+]1[O-])c1cc(Cl)ccc1Cl	2	0	0	80*	43	3
CCCCCCCCCCn1c2c(c(=N)c3c1CCC3)CCC2	-24	i	0	291*	26	56*
Cc1ccccc1OCCN1CCC(Cc2ccccc2)CC1	4	-1	-3	59*	45	4
CCOc1cc(N(CC)CC)ccc1/C=C(/C#N)c1nc2ccccc2[nH]1	132*	6	-14	2	5	8
Cc1ccc(S(=O)(=O)Nc2cccc(C(=O)N3CCOCC3)c2)cc1	6	0	6	-1	22	2
CCN(C(=O)c1ccc2c(c1)OCO2)C12CC3CC(CC(C3)C1)C2	-1	1	.	2	.	.
Cc1nnc(NC(=O)CSc2nnc(CC(=O)Nc3ccccc3F)n2C)s1	6	0	-4	-1	23	-3
OC(c1ccc2c(c1)OCO2)c1ncc(-c2cccc(C(F)(F)F)c2)[nH]1 (configuration not stated)	.	i	.	.	.	.
O=C(COC(=O)Cn1cnc2ccccc21)Nc1ccc(OC(F)F)cc1	-8	i	.	1	.	.
COC(=O)/C=C1\NCCNC1=O	0	-1	-3	0	-13	5
COc1ccc(-c2nn(-c3ccccc3)cc2C(=O)NC2CC2)cc1	1	i	.	1	.	.
Nc1c(OS(=O)(=O)c2ccccc2)cccc1OS(=O)(=O)c1ccccc1	-7	-1	.	.	.	.
C=CCC(C(=O)OC)(C(=O)OC)c1ccc([N+](=O)[O-])cn1	0	-1	2	0	52*	2
O=S(=O)(Nc1ccccc1)c1ccc(-c2cnc(C3CC3)o2)cc1	3	3	-3	2	-10	37
CC1CN(C(C)C)C(=S)N(c2ccccc2)C1=O (configuration not stated)	11	0	.	-2	.	.
C(=N\Nc1nncc2ccccc12)/c1ccccn1	2	0	-7	413*	-12	56*

Screens deposited in PubChem by several laboratories.
